For eleven molecules, Percent Effect results are on record in ChEMBL document CHEMBL3988442, “University of Dundee, Small-Polar-MMV Screening Library” (2021).

Common to all, as to set-up: scale not given: direction of the effect not stated beside the values
In experiment [1] the target is Protein translocase subunit SecA (Escherichia coli (strain K12)) (UniProt P10408). Put plainly: Assay to Identify E. coli SecA ATPase Inhibitors. As to conditions: 30 µM. In kind it is functional.
The target in experiment [2] is T1, Ubiquitin-activating enzyme e1, putative (Leishmania donovani (strain BPK282A1)) (UniProt E9BSI1).
T1 sequence (whole entry): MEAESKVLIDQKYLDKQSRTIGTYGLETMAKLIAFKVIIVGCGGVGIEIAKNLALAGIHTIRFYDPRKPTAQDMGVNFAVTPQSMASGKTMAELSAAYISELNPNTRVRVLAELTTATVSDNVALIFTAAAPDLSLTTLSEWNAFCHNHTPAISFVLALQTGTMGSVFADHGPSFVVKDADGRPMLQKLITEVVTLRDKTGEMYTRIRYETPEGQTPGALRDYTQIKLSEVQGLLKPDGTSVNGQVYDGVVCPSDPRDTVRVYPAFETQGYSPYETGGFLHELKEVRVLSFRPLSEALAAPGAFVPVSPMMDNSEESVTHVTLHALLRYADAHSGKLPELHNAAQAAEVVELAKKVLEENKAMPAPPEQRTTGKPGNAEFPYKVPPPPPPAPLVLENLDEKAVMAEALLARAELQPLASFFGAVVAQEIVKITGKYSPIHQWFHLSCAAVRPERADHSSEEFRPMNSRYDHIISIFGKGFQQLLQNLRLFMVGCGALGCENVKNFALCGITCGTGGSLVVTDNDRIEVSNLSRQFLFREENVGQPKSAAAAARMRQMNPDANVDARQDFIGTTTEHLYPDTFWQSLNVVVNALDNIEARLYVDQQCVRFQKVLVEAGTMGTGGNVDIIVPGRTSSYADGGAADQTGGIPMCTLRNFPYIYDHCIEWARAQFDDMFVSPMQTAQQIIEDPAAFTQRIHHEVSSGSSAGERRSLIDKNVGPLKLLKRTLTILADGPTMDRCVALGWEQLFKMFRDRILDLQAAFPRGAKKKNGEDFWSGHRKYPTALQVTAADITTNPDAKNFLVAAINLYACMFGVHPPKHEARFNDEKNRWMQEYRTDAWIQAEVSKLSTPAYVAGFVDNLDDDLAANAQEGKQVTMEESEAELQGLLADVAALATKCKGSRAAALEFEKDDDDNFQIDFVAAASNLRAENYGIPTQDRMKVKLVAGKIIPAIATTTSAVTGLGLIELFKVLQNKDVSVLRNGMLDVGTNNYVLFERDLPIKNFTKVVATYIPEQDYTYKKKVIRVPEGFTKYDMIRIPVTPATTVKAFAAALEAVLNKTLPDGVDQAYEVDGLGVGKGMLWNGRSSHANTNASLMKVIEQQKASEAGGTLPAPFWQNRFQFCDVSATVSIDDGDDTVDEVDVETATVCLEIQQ
In words: Leishmania donovani Ubiquitin Activating Enzyme (LdE1). The class given is functional. The following applies: 30 µM.

Experiment [3] concerns the target AMP-activated protein kinase, AMPK (Homo sapiens) (UniProt P54646+O43741+P54619+Q9UGJ0+Q9Y478+Q13131+Q9UGI9). Put plainly: AMP-dependent Kinase enzyme assay. An in vitro enzyme assay that detects ADP turnover that is directly proportional to AMPK activity. This uses naive AMPK that is activated during the assay with MK-8722. The following applies: 30 µM. The class given is functional.

Experiment [4] concerns the target Sialic acid-binding Ig-like lectin 9 (Homo sapiens) (UniProt Q9Y336). In words: Hs-Siglec9 ALPHAscreen SOP 20170721. The following applies: 10 µM. In general terms: In Alpha technology, singlet oxygen from a donor bead excites a nearby acceptor bead.
In a further experiment the test system is Trypanosoma cruzi. Put plainly: Trypanosoma cruzi phosphomannomutase and mannose-1-phosphate guanylyltransferase assay. In kind it is functional. As to conditions: 10 µM.
For experiment [5], the target named is T2, Arginase-2, mitochondrial (Homo sapiens) (UniProt P78540).
T2 sequence (whole entry): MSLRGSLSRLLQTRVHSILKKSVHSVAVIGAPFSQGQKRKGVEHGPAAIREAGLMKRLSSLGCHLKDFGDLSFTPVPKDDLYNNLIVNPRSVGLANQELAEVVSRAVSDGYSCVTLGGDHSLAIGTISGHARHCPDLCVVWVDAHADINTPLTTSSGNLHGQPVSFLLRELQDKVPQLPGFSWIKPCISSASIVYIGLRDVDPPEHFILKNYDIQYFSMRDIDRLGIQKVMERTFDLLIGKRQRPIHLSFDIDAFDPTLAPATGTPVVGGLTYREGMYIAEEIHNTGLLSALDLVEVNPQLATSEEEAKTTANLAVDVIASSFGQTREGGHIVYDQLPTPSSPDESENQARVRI
Put plainly: in vitro enzyme assay to detect the production of urea directly proportional to the activity of Arginase II. Note: in the data most compounds retested in dose-response had high values. The following applies: 33.3 µM. The class given is functional.

For experiment [6], the target named is T3, Proteasome subunit beta (Trypanosoma cruzi) (UniProt O96673).
T3 sequence (whole entry): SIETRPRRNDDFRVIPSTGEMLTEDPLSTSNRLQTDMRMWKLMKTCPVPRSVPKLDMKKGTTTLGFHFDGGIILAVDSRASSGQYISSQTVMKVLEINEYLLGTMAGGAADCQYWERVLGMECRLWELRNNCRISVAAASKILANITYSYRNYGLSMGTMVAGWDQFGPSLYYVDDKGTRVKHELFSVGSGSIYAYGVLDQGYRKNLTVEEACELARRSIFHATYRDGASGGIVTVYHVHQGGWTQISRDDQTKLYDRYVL
Put plainly: Trypanosoma cruzi proteasome chymotrypsin-like activity (TcProtChymo) assay. Note: in the data most compounds retested in dose-response had high values. The class given is functional. The following applies: 9.37 µM.

The species named for another experiment is Homo sapiens. Put plainly: To identify inhibition of the IFN signalling (Jak-Stat) pathway via expression of an eGFP reporter gene under the control of an IFN-stimulated response element (ISRE) containing MxA promoter. In kind it is functional. The following applies: 30 µM. (In a reporter assay the amount or activity of a reporter protein is the signal.)

Experiment [7] concerns the target T4, Tyrosyl-tRNA synthetase, putative (Trypanosoma cruzi (strain CL Brener)) (UniProt Q4DSP6).
T4 sequence (whole entry): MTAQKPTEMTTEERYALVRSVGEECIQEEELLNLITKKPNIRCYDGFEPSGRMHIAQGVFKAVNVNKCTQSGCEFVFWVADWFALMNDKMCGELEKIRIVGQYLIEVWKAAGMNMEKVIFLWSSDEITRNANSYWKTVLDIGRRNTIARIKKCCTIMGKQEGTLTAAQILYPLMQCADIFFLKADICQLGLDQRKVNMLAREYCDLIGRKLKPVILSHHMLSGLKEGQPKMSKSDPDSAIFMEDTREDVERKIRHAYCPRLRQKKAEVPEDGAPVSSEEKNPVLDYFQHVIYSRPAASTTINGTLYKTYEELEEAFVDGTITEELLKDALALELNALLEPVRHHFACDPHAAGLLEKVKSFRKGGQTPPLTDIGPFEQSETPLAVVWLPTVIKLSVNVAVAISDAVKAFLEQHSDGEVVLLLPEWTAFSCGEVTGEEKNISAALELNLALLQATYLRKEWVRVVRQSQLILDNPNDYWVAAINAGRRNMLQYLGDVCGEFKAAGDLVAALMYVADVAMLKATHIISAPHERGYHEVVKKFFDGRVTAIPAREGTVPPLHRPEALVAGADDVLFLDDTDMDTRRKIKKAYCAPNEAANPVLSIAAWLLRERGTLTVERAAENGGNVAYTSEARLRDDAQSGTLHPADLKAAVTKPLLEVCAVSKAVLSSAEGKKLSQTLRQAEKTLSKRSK
Put plainly: Trypanosoma cruzi tyrosyl tRNA synthetase (TcYRS) _High Tyrosine SOP. Note: in the data most compounds retested in dose-response had high values. In kind it is functional. The following applies: 30 µM.

The target in experiment [8] is T4, Tyrosyl-tRNA synthetase, putative (Trypanosoma cruzi (strain CL Brener)). Put plainly: Trypanosoma cruzi tyrosyl tRNA synthetase (TcYRS) SOP. In kind it is functional. As to conditions: 30 µM.
In experiment [9] the target is Chromo domain-containing protein 1 (Saccharomyces cerevisiae (strain ATCC 204508 / S288c) (Baker's yeast)) (UniProt P32657). Put plainly: ScCHD-1 Enzyme Inhibition Assay. Note: in the data most compounds retested in dose-response had high values. The class given is functional. As to conditions: 30 µM.

For some of these results: Entries with a potency or affinity are not part of this list.

Chain of Chromo domain-containing protein 1 (Saccharomyces cerevisiae (strain ATCC 204508 / S288c) (Baker's yeast)) (P32657 whole entry, the tested form may be a part): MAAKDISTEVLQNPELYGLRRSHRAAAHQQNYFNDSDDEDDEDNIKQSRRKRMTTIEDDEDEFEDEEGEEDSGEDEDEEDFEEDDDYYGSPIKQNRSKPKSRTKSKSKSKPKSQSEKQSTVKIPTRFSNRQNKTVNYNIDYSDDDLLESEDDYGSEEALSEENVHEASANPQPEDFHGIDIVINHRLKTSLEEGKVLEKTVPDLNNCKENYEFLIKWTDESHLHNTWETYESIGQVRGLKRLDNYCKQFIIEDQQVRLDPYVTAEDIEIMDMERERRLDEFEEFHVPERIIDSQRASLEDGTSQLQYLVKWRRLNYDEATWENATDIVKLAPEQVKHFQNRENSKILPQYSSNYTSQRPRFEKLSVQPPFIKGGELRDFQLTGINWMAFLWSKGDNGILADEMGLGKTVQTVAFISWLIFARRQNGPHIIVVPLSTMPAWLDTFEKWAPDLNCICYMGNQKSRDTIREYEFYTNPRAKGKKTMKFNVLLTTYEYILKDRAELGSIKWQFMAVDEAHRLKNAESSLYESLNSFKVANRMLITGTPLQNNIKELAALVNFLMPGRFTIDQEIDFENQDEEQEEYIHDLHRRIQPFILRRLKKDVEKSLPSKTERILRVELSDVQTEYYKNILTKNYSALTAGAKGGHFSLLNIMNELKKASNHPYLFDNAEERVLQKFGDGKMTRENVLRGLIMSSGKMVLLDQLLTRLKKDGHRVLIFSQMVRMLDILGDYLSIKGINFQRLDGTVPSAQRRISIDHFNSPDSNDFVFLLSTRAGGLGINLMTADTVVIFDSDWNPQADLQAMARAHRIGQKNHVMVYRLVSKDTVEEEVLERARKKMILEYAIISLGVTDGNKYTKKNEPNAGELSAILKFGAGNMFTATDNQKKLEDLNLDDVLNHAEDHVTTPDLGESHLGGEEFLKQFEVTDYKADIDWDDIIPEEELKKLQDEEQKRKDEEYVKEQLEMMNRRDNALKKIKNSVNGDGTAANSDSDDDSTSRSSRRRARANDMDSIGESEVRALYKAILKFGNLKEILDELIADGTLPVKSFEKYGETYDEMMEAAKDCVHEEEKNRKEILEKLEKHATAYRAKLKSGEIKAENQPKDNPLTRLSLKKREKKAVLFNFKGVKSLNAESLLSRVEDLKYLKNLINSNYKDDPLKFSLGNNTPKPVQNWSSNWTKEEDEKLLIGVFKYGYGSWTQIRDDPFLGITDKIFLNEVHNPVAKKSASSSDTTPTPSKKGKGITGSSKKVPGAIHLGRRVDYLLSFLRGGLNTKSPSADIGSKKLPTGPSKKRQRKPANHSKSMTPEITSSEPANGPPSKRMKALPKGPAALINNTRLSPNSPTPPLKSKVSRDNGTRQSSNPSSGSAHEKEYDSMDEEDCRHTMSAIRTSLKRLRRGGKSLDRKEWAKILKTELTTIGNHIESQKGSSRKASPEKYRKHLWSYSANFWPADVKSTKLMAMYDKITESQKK
Chain of Sialic acid-binding Ig-like lectin 9 (Homo sapiens) (Q9Y336 whole entry): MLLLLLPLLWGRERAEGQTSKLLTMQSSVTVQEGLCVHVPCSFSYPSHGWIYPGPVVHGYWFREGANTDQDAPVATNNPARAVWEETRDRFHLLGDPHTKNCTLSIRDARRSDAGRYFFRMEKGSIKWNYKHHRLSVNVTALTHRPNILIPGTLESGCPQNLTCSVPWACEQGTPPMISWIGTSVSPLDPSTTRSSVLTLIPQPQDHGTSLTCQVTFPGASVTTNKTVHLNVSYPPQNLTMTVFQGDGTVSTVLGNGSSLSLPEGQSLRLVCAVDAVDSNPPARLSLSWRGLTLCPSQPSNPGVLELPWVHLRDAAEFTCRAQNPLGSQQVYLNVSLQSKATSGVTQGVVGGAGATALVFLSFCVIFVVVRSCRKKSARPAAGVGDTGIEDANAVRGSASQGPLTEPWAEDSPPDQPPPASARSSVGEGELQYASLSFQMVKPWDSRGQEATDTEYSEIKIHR
Chain of Protein translocase subunit SecA (Escherichia coli (strain K12)) (P10408 whole entry): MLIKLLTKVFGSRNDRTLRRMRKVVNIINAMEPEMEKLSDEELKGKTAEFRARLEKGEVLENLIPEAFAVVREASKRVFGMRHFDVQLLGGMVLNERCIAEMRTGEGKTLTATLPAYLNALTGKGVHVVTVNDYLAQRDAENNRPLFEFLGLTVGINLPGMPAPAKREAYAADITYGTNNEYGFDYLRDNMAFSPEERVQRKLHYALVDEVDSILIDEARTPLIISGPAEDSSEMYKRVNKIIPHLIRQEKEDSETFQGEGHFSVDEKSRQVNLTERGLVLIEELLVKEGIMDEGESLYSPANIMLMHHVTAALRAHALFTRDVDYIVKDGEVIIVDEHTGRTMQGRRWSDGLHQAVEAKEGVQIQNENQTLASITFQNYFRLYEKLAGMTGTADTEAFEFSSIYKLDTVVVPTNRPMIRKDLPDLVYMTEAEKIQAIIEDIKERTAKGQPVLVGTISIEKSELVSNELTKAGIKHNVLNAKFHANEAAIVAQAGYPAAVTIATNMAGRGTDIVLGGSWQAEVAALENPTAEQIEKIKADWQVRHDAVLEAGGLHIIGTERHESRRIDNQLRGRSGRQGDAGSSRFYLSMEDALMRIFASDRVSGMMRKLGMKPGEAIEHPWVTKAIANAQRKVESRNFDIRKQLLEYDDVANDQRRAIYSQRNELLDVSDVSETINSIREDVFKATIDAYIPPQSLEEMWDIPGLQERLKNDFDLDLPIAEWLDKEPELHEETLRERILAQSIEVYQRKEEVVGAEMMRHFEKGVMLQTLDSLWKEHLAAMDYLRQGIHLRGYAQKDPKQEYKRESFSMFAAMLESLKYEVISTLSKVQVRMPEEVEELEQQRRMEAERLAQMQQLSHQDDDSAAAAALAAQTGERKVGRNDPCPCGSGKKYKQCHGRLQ

With `CSc1ccccc1CN1CCCn2nc(CNC(=O)N(C)C)cc2C1`, the Percent Effect in experiment [1] was -2.86%; in experiment [2], 8.22%; in experiment [3], -6.48%; in experiment [4], 20.7%; with Trypanosoma cruzi it was 3.13%; in [5], 4.09%. Moreover, the Percent Effect in experiment [6] stood at 6.92%; in the experiment filed under Homo sapiens, 9.78%; in experiment [7], 4.3%; in experiment [8], 12.5%; in [9], 97.4%.
On to `CCn1nc(C)c2ccn(CC(=O)NC3CCCC3)c(=O)c21`, for which the Percent Effect in [1] was -4.42%; in experiment [2] it was 7.79%; in experiment [3] it was 58%; in experiment [4], 0.145%; in the experiment with Trypanosoma cruzi, -4.63%; in experiment [5], 0.645%. The Percent Effect in [6] was 5.57%; in the experiment filed under Homo sapiens, 20.1%; in experiment [7], -1.06%; in experiment [8] it was -6.41%; in experiment [9], -2.48%.
As for `Cc1cccc(CN2C(=O)CO[C@@H]3CN(CCO)C[C@H]32)c1`, the Percent Effect was 1.05% in experiment [1]; 10.8% in [2]; -5.9% in [3]; -3.44% in experiment [4]; 4.88% in the experiment with Trypanosoma cruzi; 26.2% in [5]. Further, the Percent Effect is 12.1% in experiment [6]; 10.1% in the experiment listed under Homo sapiens; 6.93% in [7]; 8.54% in experiment [8]; 1.31% in [9].
`Cc1ccc(C)c(CNC(=O)NC(C)(C(=O)O)c2ccco2)c1` (stereo unspecified): the Percent Effect in experiment [1] was -5.53%; in experiment [2], 21.1%; in experiment [3], -0.592%; in [4], 12.2%; in the experiment on Trypanosoma cruzi, 8.12%; in experiment [5], -5.75%. Besides, the Percent Effect is 5.33% in experiment [6]; 5.04% in the experiment filed under Homo sapiens; 5.42% in [7]; 16.1% in experiment [8]; -4.02% in experiment [9].
Take `COc1ccc(Br)c(C(=O)NCC2CCN(C(=O)c3ccoc3)CC2)c1`: the Percent Effect is -6.69% in experiment [1]; 5.48% in [2]; 7.36% in [3]; -0.134% in [4]; 0.783% with Trypanosoma cruzi; 3.18% in [5]. The Percent Effect in experiment [6] was 12.4%; in the experiment filed under Homo sapiens, 7.16%; in experiment [7], 5.38%; in experiment [8], 17.5%; in experiment [9], -6.16%.
As to `Fc1ccc(CN2CCCC(Cn3cncn3)C2)c2ncccc12` (stereo unspecified), the Percent Effect in experiment [1] was -5.33%; in experiment [2], 5.2%; in experiment [3] it was -0.904%; in experiment [4] it was 8.63%; in the experiment with Trypanosoma cruzi, 1.67%; in experiment [5], -1.38%. Moreover, the Percent Effect in experiment [6] is 12.2%; in the experiment filed under Homo sapiens, -1.67%; in experiment [7], 5.38%; in experiment [8], 11.1%; in experiment [9], 1.09%.
As to `CC(C(=O)N1CCCN(c2ncccc2C#N)CC1)n1ccnc1` (stereo unspecified), the Percent Effect is -2.42% in experiment [1]; 21.1% in [2]; 0.0866% in experiment [3]; -9.53% in [4]; 5.13% with Trypanosoma cruzi; -1.08% in [5]. For the same molecule, the Percent Effect in experiment [6] was 7.19%; in the experiment filed under Homo sapiens it was 14%; in experiment [7] it was 10.3%; in experiment [8] it was 18.5%; in [9] it was -9.73%.
`CN(Cc1ccc(F)cc1)CC1(O)CCN(C(=O)c2ccccc2)C1` (stereo unspecified): the Percent Effect in experiment [1] was -1.26%; in experiment [2] it was 4.05%; in [3], 9.4%; in [4], 2.19%; in the experiment with Trypanosoma cruzi, -8.1%; in [5] it was 1.16%. Besides, the Percent Effect in experiment [6] amounted to 9.98%; in the experiment filed under Homo sapiens, 15.7%; in experiment [7], 2.15%; in [8], 6.49%; in [9] it was 13.1%.
For the molecule `O=C(NCC1CC1)C1CN(C(=O)c2ccncc2)CC12CCOCC2` (stereo unspecified), the Percent Effect in [1] was 1.79%; in [2] it was 15.6%; in [3], -0.39%; in experiment [4] it was -4.66%; in the experiment with Trypanosoma cruzi, 0.296%; in experiment [5], 4.52%. Also, the Percent Effect in experiment [6] was 17.6%; in the experiment listed under Homo sapiens it was 28.1%; in experiment [7], 2.12%; in [8], 19.2%; in [9], -10.9%.
For `Cc1cnc(C(=O)N(CCN(C)C)Cc2ccc(Cl)cc2)cn1`, the Percent Effect is -0.752% in experiment [1]; 20.8% in experiment [2]; 5.67% in experiment [3]; 9.21% in experiment [4]; 4.37% in the experiment with Trypanosoma cruzi; 9.71% in [5]. For the same molecule, the Percent Effect in [6] was 15.3%; in the experiment filed under Homo sapiens it was -3.66%; in experiment [7] it was 4.21%; in experiment [8], 10.3%; in experiment [9], -4.76%.
Take `CCN(C(=O)COC)C(c1cccnc1)c1cc(C)cc(C)c1` (stereo unspecified): the Percent Effect was 0.0465% in experiment [1]; 2.74% in [2]; 4.88% in [3]; 27.6% in experiment [4]; -11.3% with Trypanosoma cruzi; 1.6% in experiment [5]. Besides, the Percent Effect in experiment [6] is 12.9%; in the experiment listed under Homo sapiens, 22.9%; in experiment [7] it was -2.08%; in experiment [8], -8.64%; in experiment [9], -2.33%.
